The list is not random: actives were taken first. Their share in the collection is about 5.7%.
TGFb SMAD3 inh: qHTS for Inhibitors of TGF-b; HepG2 CAGA-GFP TGF-b/SMAD3 reporter, GFP fluorescence, 18 h; TGF-beta stimulated, 500 pg/mL final; Potency, µM (top dose mostly 46.1 µM), for the others: at the top dose activity, negative = inhibition, most hits filed as inhibitors; hit rate 1.2% among 410,000; AID 588855, 2011; further: potency means the concentration at half of the fitted maximal effect; on the % scale 0 is the no-effect control and ±100 the full control effect; nearly all actives have a fitted effect of over 65% in size
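Cell-based qHTS in HEPG2 carrying a CAGA-GFP Smad reporter; compounds added before 500 pg/mL final TGF-beta, 18 h incubation at 37 degrees C, GFP fluorescence quantified per cell by imaging cytometry.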
ATXN2 expr inh: Primary qHTS for Inhibitors of ATXN expression | AID 1745845, 2022 | HEK-293 ATXN2-luciferase reporter, luminescence, 24 h | Potency, µM (highest dose often 57 µM), without a hit: at the top dose activity change, negative = inhibition, most hits filed as inhibitors | hit rate 0.72% among 360,000; further: potency means the concentration at half of the fitted maximal effect; on the % scale 0 is the no-effect control and ±100 the full control effect; nearly all actives have a fitted effect of over 55% in size
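qHTS (up to 57 uM final) was run with 24 h compound exposure of reporter cells at 37 °C. Each well was multiplexed: SteadyGlo luminescence measured ATXN2-luciferase expression after a fluorogenic Gly-Phe-AFC viability readout (25 uM final).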
HepG2 tox: qHTS for Inhibitors of TGF-b: Cytotox Counterscreen; HepG2 CAGA-GFP viability, ATP luminescence, 18 h; Potency, µM (series often up to 46.1 µM), for inactives: top-dose activity change, negative = cytotoxicity, actives largely listed as cytotoxic; hit rate 0.76% among 410,000; AID 588856, 2011; further: potency means the concentration at half of the fitted maximal effect
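CellTiter-Glo luminescence gave cytotoxicity after 18 hours at 37 degrees C. The cells were HepG2 CAGA-GFP in 1% FBS DMEM, stimulated with 500 pg/mL TGF-beta after compound addition. %Activity was normalised to no-cell wells (complete cell-killing) and DMSO (no toxicity), and curves were fitted and classified.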
ATXN viability: Viability Counterscreen for Primary qHTS for Inhibitors of ATXN expression; hit rate 0.49% among 400,000; Potency, µM (titrated, usually from 56.7 µM), hits mostly cytotoxic; S2 cells (HEK-293 line with an ATXN2-luciferase reporter) viability, CellTiter-Fluor protease fluorescence, 24 h; further: potency means the concentration at half of the fitted maximal effect; nearly all actives have a fitted effect of over 40% in size
IL-1B inflam inh: qHTS for Inhibitors of Inflammasome Signaling: IL-1-beta AlphaLISA Primary Screen; THP-1 LPS/ATP IL-1B secretion, AlphaLISA, 16 h; hits give low values; activity change, % at 57.5 µM; hit rate 4.7% among 360,000; AID 743279, 2014; in the data active means activity change below about -50%; inconclusive means mostly about -30% to -49%; further: on the % scale 0 is the no-effect control and ±100 the full control effect
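Secreted IL-1B measured by AlphaLISA bead assay after 16 h compound exposure of THP-1 cells; compounds (final up to 57.5 uM) added 1 h before LPS (250 ng/mL) and ATP (1.25 mM) stimulation; lower signal means less secretion.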
Starred values were filed as active, the others as inactive. Unless noted, the call rests on the fitted dose curve; in most records, active means well fitted curve in the direction sought with a large enough effect; inconclusive means small, poorly fitted or top-dose-only effect, or another doubt; inactive means no such curve, though single readings can be large; an effect the other way counts as inactive or inconclusive.

What do the screens show for `CCCCN(CCCNC(=O)c1ccc2c(c1)NC(=O)CN2C)c1ccccc1`?
TGFb SMAD3 inh: inconclusive; HepG2 tox: 15.8µM*; ATXN viability: 17.8µM*; IL-1B inflam inh: -103.1*

Results for COc1ccc(OCCSc2nnc3sc4ccccc4n23)cc1 ?
TGFb SMAD3 inh: 1.0%; ATXN2 expr inh: 68.0%; HepG2 tox: -18.4%; ATXN viability: inactive; IL-1B inflam inh: -79.2*

How did C[C@H](NC(=O)c1cc2c(cn1)[nH]c1ccccc12)C(=O)O do in these assays?
TGFb SMAD3 inh: 2.1%; ATXN2 expr inh: -7.9%; HepG2 tox: 2.5%; ATXN viability: inactive; IL-1B inflam inh: 12.9

What do the screens show for `COc1ccc(C2c3c(ncn(CCN4CCOCC4)c3=N)Oc3ccc4ccccc4c32)cc1OC` (centres undefined)?
TGFb SMAD3 inh: inconclusive; ATXN2 expr inh: inconclusive; HepG2 tox: 14.1µM*; IL-1B inflam inh: -87.5*

How did c1ccc2[nH]c3cc4ncnc4cc3nc2c1 do in these assays?
TGFb SMAD3 inh: inconclusive; ATXN2 expr inh: 5.9%; HepG2 tox: -37.4%; ATXN viability: inactive; IL-1B inflam inh: -57.3*

What do the screens show for `COc1ccc(-c2cc(NC(C)=O)c3ncc(-c4ccc(OC)c(OC)c4)n3c2)c(OC)c1`?
TGFb SMAD3 inh: 64.5%; ATXN2 expr inh: -8.6%; HepG2 tox: -22.7%; ATXN viability: inconclusive; IL-1B inflam inh: -59.1*

Results for COc1ccc(C(=O)Oc2cc(-c3ccc(OC)c(OC)c3)cc(=O)c3c(C)oc(C)c23)cc1 ?
TGFb SMAD3 inh: -5.2%; ATXN2 expr inh: -21.8%; HepG2 tox: -7.1%; ATXN viability: inactive

What do the screens show for `N#CCSCC(=O)Nc1ccc(Cl)cc1`?
TGFb SMAD3 inh: -6.4%; ATXN2 expr inh: -3.7%; HepG2 tox: 8.0%; ATXN viability: inactive; IL-1B inflam inh: 0.0

Results for S=C(NCc1ccco1)Nc1ccc(Br)cc1Cl ?
TGFb SMAD3 inh: inconclusive; ATXN2 expr inh: 56.2%; HepG2 tox: -4.6%; ATXN viability: inactive; IL-1B inflam inh: -82.9*

How did Cc1ccnc(NC(c2cc(C)ccc2O)c2ccc3cccnc3c2O)c1 (centres undefined) do in these assays?
HepG2 tox: -48.1%

What do the screens show for `COc1ccc(C(C(=O)Nc2ccc(F)cc2)N(C(=O)Cn2nnc3ccccc32)C2CC2)cc1` (centres undefined)?
TGFb SMAD3 inh: inconclusive; ATXN2 expr inh: -7.9%; HepG2 tox: -2.0%; ATXN viability: inactive; IL-1B inflam inh: -71.7*

What do the screens show for `c1ccc(OCc2nc3ccccc3[nH]2)cc1`?
TGFb SMAD3 inh: -9.4%; ATXN2 expr inh: 49.2%; HepG2 tox: -39.4%; ATXN viability: inactive; IL-1B inflam inh: 10.2

Results for CCn1nccc1C(=O)Nc1ccc(Cl)cc1Cl ?
TGFb SMAD3 inh: 4.6%; ATXN2 expr inh: 51.8%; HepG2 tox: 0.6%; ATXN viability: inactive

What do the screens show for `Oc1ccccc1C1CC(c2cccs2)=NC(c2ccc(Cl)cc2)N1` (centres undefined)?
TGFb SMAD3 inh: 20µM*; ATXN2 expr inh: inconclusive; HepG2 tox: -92.5%; ATXN viability: inconclusive; IL-1B inflam inh: inconclusive

What do the screens show for `Cc1cccc2sc(N(Cc3cccnc3)C(=O)Cc3ccccc3)nc12`?
TGFb SMAD3 inh: 12.6µM*; HepG2 tox: -20.7%

Results for O=C(COc1ccccc1)N(Cc1cccnc1)c1nc2c(F)cccc2s1 ?
TGFb SMAD3 inh: inconclusive; HepG2 tox: -16.1%

What do the screens show for `CC(C)C[C@@H](CN1CCC[C@@H]1CN1C(=O)C(=O)NC[C@@H]1Cc1ccccc1)N1C[C@H](Cc2ccccc2)N(CC2CCCCC2)C(=O)C1=O`?
ATXN2 expr inh: inconclusive; ATXN viability: 22.4µM*; IL-1B inflam inh: inconclusive

How did Cc1ccccc1NC(=O)/C(C#N)=C\c1cc(C)n(-c2ccc(C(=O)O)cc2)c1C do in these assays?
TGFb SMAD3 inh: 23.1%; HepG2 tox: -44.7%; ATXN viability: inactive; IL-1B inflam inh: -56.2*

Results for COc1cc(OC)c(NC(=O)Nc2ccc3c(c2)N(C)C(=O)c2ccccc2S3)cc1Cl ?
TGFb SMAD3 inh: inconclusive; HepG2 tox: 2.0%

Results for CCOC(=O)c1c(CSC(=N)N)n(-c2ccc(Br)cc2)c2cc(Br)c(OC(C)=O)cc12 ?
TGFb SMAD3 inh: 10.4%; ATXN2 expr inh: 10.8%; HepG2 tox: -19.0%; ATXN viability: inactive; IL-1B inflam inh: -109.0*

How did O=C(NC(c1ccc(F)cc1)c1ccc2ccccc2n1)C1CCN(Cc2ccc(Oc3ccccc3)cc2)CC1 (centres undefined) do in these assays?
TGFb SMAD3 inh: inconclusive; ATXN2 expr inh: -32.5%; HepG2 tox: -3.4%; ATXN viability: inactive; IL-1B inflam inh: -75.1*

Results for Cc1ccc(CNC(=O)CN(C)S(=O)(=O)c2ccc3c(c2)c(=O)n(C)c(=O)n3C)cc1 ?
TGFb SMAD3 inh: -2.5%; ATXN2 expr inh: 3.7%; HepG2 tox: -0.6%; ATXN viability: inactive

Results for CCOC(=O)/C(C(N)=NCC(C)C)=C(/O)c1ccccc1 ?
TGFb SMAD3 inh: -0.8%; ATXN2 expr inh: 3.0%; HepG2 tox: -23.6%; ATXN viability: inactive; IL-1B inflam inh: -81.0*

What do the screens show for `CC1CCC(NC(=O)CC(C)(C)Cc2nc3ccccc3c(=O)[nH]2)CC1` (centres undefined)?
TGFb SMAD3 inh: -15.7%; ATXN2 expr inh: -1.7%; HepG2 tox: -12.1%; ATXN viability: inconclusive; IL-1B inflam inh: -56.0*

How did O=C1NC[C@H](CCCCN2C[C@H](Cc3ccccc3)N(CC3CCCCC3)C(=O)C2=O)N(CC2CCCCC2)C1=O do in these assays?
ATXN2 expr inh: -22.2%; ATXN viability: 14.1µM*; IL-1B inflam inh: -76.5*

How did CCOC(=O)c1c(C)oc2ccc(N(C(=O)c3ccncc3)S(=O)(=O)c3ccc(F)cc3C)cc12 do in these assays?
TGFb SMAD3 inh: inconclusive; ATXN2 expr inh: inconclusive; HepG2 tox: 14.1µM*; ATXN viability: inconclusive

What do the screens show for `Oc1ccccc1-c1nc(/C=C/c2ccc(F)cc2)nn1-c1ccccc1`?
TGFb SMAD3 inh: -9.2%; HepG2 tox: -23.8%

How did COc1ccc2cc(C(=O)C3CCCN(C(=O)/C=C/c4ccccn4)C3)ccc2c1 (centres undefined) do in these assays?
TGFb SMAD3 inh: 0.0%; ATXN2 expr inh: -14.8%; HepG2 tox: 12.6µM*; ATXN viability: inactive; IL-1B inflam inh: -12.7
